Laboratory results taken from ChEMBL document CHEMBL1961873, “Compounds: GSK PKIS; Assays: Nanosyn kinase panel” (2012).

Legend:
[1] = biological target: T1, 3-phosphoinositide-dependent protein kinase 1 (Homo sapiens) (UniProt O15530); conditions: at 0.1 µM;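 note: values are mean inhibition of PDK1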
T1 sequence (whole entry): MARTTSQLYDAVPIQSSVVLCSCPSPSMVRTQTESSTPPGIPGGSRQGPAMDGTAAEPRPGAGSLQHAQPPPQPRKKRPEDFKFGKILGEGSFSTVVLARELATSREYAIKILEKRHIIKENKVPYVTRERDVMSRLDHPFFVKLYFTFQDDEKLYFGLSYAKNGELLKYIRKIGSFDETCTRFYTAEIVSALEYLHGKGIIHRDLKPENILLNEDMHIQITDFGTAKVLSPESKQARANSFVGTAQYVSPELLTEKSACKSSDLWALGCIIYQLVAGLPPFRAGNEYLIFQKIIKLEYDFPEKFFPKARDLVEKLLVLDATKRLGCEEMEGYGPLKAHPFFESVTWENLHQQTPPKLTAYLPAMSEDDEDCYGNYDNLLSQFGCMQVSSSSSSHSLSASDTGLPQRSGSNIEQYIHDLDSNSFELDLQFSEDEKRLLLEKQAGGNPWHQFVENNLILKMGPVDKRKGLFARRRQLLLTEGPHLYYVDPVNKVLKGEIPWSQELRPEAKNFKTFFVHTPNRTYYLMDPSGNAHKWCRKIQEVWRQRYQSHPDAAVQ

[2] = biological target: cAMP-dependent protein kinase catalytic subunit alpha (Homo sapiens) (UniProt P17612); conditions: at 0.1 µM
[3] = biological target: cAMP-dependent protein kinase catalytic subunit alpha (Homo sapiens) (UniProt P17612); conditions: at 1 µM
[4] = biological target: Protein kinase C alpha type (Homo sapiens) (UniProt P17252); conditions: at 0.1 µM
[5] = biological target: Protein kinase C alpha type (Homo sapiens) (UniProt P17252); conditions: at 1 µM
[6] = biological target: Protein kinase C beta type (Homo sapiens) (UniProt P05771); conditions: at 0.1 µM
Sequence of Protein kinase C beta type (Homo sapiens) (P05771 2-671 limits assumed): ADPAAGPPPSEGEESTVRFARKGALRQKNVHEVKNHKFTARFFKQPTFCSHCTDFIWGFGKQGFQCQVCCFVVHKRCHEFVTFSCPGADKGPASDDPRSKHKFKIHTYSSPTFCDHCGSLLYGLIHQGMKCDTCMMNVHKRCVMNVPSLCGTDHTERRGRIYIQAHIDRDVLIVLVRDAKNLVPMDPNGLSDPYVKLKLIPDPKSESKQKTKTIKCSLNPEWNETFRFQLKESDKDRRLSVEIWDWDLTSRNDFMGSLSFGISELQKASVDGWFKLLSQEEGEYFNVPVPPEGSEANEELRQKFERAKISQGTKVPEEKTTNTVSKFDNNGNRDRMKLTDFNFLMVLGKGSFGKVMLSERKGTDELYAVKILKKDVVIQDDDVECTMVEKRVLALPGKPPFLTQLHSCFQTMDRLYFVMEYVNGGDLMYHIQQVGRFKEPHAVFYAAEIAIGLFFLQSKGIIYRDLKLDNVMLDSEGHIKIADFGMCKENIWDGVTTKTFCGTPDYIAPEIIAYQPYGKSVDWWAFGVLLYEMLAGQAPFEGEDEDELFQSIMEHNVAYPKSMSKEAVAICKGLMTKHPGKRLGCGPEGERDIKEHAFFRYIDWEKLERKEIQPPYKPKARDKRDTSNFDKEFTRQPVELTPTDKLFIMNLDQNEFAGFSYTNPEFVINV

[7] = biological target: Protein kinase C beta type (Homo sapiens) (UniProt P05771); conditions: at 1 µM
[8] = biological target: Protein kinase C eta type (Homo sapiens) (UniProt P24723); conditions: at 0.1 µM
Sequence of Protein kinase C eta type (Homo sapiens) (P24723 whole entry): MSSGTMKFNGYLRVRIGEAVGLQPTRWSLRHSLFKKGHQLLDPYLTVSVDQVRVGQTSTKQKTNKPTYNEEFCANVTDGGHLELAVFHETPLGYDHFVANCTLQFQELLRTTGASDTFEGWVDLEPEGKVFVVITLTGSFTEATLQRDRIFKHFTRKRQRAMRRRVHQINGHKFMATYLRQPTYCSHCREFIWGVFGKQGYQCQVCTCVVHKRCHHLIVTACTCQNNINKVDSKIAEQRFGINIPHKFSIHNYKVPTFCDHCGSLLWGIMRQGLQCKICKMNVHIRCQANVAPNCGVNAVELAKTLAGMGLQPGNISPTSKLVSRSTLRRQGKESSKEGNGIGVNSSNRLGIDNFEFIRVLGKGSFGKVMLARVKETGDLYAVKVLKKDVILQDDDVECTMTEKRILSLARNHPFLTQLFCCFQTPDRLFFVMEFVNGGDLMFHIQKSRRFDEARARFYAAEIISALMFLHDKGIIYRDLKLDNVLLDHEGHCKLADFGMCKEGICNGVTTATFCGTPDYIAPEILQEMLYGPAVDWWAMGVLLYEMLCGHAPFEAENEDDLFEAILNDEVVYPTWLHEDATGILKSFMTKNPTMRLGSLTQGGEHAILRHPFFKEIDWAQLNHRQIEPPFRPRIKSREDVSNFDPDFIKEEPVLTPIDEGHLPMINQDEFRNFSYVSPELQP

[9] = biological target: Protein kinase C eta type (Homo sapiens) (UniProt P24723); conditions: at 1 µM
[10] = biological target: Protein kinase C gamma type (Homo sapiens) (UniProt P05129); conditions: at 0.1 µM
[11] = biological target: Protein kinase C gamma type (Homo sapiens) (UniProt P05129); conditions: at 1 µM
[12] = biological target: T2, Protein kinase C iota type (Homo sapiens) (UniProt P41743); conditions: at 0.1 µM
T2 sequence (whole entry): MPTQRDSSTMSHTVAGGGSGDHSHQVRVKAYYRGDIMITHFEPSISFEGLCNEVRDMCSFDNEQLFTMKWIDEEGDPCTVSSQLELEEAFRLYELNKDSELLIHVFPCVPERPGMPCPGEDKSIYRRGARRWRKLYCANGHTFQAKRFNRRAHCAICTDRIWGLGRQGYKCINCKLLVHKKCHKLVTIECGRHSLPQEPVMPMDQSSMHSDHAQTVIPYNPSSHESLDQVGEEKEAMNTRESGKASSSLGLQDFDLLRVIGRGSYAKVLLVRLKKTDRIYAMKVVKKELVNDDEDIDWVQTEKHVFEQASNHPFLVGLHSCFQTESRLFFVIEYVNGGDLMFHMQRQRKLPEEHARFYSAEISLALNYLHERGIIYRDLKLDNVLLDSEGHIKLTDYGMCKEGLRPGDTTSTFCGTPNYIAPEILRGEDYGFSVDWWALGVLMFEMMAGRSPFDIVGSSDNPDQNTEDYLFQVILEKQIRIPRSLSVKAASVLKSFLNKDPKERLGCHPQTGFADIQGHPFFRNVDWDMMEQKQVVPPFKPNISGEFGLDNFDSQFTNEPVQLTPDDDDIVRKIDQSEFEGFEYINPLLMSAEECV

[13] = biological target: T2, Protein kinase C iota type (Homo sapiens); conditions: at 1 µM
[14] = biological target: Protein kinase C theta type (Homo sapiens) (UniProt Q04759); conditions: at 0.1 µM
Sequence of Protein kinase C theta type (Homo sapiens) (Q04759 whole entry, looked up): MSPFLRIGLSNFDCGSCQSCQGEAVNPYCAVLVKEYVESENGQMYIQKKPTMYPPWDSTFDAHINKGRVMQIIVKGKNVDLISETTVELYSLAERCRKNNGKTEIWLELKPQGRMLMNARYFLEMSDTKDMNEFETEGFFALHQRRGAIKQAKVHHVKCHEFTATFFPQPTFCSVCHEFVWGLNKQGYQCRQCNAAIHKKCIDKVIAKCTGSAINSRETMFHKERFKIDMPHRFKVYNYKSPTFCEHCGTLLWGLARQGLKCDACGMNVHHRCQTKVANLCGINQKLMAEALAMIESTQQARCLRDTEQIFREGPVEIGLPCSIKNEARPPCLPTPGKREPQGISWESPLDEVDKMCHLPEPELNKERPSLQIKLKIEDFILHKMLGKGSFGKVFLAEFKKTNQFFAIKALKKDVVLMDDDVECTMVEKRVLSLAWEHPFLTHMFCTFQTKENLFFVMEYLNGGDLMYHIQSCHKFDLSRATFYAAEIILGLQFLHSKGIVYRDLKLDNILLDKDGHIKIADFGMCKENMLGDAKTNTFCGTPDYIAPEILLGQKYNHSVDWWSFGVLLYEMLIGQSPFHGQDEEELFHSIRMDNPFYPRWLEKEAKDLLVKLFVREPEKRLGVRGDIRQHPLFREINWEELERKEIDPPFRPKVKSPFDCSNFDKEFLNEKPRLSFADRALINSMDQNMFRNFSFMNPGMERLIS

[15] = biological target: Protein kinase C theta type (Homo sapiens) (UniProt Q04759); conditions: at 1 µM
[16] = biological target: Protein kinase C beta type (Homo sapiens) (UniProt P05771); conditions: at 0.1 µM; remark: listed apart in the source
[17] = biological target: Protein kinase C beta type (Homo sapiens) (UniProt P05771); conditions: at 1 µM; remark: listed apart in the source
[18] = biological target: T3, Serine/threonine-protein kinase D1 (Homo sapiens) (UniProt Q15139); conditions: at 0.1 µM
T3 sequence (whole entry): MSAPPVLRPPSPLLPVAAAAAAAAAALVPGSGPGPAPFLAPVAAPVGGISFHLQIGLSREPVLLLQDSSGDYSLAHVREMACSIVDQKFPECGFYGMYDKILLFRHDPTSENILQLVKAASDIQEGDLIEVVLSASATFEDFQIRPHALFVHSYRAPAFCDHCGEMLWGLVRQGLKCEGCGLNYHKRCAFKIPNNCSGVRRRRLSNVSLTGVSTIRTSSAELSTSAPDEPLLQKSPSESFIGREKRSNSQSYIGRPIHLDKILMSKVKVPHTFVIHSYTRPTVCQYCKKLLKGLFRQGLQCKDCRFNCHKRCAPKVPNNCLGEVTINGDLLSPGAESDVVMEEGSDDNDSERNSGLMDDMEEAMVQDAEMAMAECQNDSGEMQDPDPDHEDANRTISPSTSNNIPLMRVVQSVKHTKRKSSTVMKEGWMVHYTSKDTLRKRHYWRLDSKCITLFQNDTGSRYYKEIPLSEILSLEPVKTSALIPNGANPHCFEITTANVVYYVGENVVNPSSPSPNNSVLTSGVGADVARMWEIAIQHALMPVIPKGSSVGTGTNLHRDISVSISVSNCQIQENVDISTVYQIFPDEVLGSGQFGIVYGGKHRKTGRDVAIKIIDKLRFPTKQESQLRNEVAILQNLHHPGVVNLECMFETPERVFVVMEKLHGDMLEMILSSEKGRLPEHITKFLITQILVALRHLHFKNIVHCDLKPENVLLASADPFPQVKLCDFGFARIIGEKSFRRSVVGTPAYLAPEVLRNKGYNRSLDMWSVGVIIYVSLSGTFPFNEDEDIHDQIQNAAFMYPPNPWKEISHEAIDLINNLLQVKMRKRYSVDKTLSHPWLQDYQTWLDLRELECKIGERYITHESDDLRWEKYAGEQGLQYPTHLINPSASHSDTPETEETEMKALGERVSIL

[19] = biological target: T3, Serine/threonine-protein kinase D1 (Homo sapiens); conditions: at 1 µM
[20] = biological target: T4, Serine/threonine-protein kinase D2 (Homo sapiens) (UniProt Q9BZL6); conditions: at 0.1 µM;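 note: reported percent inhibition values are means, part of the GSK PKIS kinase panel screen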
T4 sequence (whole entry): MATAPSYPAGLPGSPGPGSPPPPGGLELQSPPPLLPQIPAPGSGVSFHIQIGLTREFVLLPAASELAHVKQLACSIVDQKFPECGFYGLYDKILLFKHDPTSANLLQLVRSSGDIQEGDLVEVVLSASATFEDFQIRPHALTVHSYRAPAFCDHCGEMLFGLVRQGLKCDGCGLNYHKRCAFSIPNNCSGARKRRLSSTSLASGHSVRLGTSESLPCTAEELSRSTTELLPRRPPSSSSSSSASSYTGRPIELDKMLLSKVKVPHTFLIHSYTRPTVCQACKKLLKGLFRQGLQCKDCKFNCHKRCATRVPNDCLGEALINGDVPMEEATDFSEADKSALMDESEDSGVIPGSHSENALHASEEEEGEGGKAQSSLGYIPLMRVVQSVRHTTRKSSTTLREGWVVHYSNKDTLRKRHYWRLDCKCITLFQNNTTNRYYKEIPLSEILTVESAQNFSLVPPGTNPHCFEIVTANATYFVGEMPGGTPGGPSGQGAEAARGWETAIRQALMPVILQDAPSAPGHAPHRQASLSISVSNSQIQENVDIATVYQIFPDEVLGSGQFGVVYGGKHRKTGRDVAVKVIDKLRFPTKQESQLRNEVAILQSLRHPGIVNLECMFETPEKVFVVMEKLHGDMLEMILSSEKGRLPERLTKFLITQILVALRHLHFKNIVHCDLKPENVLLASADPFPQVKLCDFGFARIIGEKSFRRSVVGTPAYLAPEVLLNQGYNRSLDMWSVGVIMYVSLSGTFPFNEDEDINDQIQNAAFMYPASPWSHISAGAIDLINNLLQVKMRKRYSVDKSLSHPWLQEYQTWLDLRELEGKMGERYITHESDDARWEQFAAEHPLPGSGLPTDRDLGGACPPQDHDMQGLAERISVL

| SMILES | inhibition [1] [%] | inhibition [2] [%] | inhibition [3] [%] | inhibition [4] [%] | inhibition [5] [%] | inhibition [6] [%] | inhibition [7] [%] | inhibition [8] [%] | inhibition [9] [%] | inhibition [10] [%] | inhibition [11] [%] | inhibition [12] [%] | inhibition [13] [%] | inhibition [14] [%] | inhibition [15] [%] | inhibition [16] [%] | inhibition [17] [%] | inhibition [18] [%] | inhibition [19] [%] | inhibition [20] [%] |
| --- | --- | --- | --- | --- | --- | --- | --- | --- | --- | --- | --- | --- | --- | --- | --- | --- | --- | --- | --- | --- |
| CN(C)c1cc2c(Nc3ccc4nc(Cc5ccccc5)[nH]c4c3)ncnc2cn1 | 4.68 | 3.66 | 2.62 | 1.27 | 2.33 | -1.06 | 2.6 | 3.25 | 3.62 | 3.66 | 4.36 | 2.13 | 2.77 | 2.25 | 4.22 | 1.18 | 3.96 | 4.29 | 6.67 | 5.21 |
| CC1=C(C(=O)Nc2ccc3[nH]ncc3c2)C(c2ccc3ccccc3c2)CC(=O)N1 (stereo not given) | 2.2 | 7.18 | 45.9 | 1.26 | 1.61 | 1.81 | 0.44 | 4.97 | 14.1 | 0.67 | 2.79 | 1.06 | 0.77 | 1.49 | 3 | 0.83 | 1.67 | 2.78 | 9.17 | 2.02 |
| CCCN1CCC=C(c2ccc(Nc3nc(Nc4ccccc4C(N)=O)c4cc[nH]c4n3)c(C)c2)C1 | -0.1 | 2.92 | 2.79 | 0.33 | 6.13 | -0.14 | -0.64 | 5.56 | 4.73 | 3.41 | 9.77 | 0.1 | 1.27 | 2.34 | 3.28 | 1.44 | 3.5 | 33.8 | 71.3 | 25.1 |
| COc1cccc(-n2ncc3c(N/N=C/c4cccc(F)c4)ncnc32)c1 | 1.33 | -1.81 | -1.91 | -3.02 | -2.41 | 0.85 | 1.36 | 0.06 | 3.37 | 2.4 | 1.92 | 1.95 | 1.9 | 0.55 | 2.23 | 1.7 | 3.14 | -1.15 | 0.28 | -1.06 |
| CC(C)=Cc1cccc2c1/C(=N/Nc1ccc(S(N)(=O)=O)cc1)C(=O)N2 | 10.4 | 0.47 | 3.74 | 0.96 | 1.29 | 0.26 | 1.55 | 0.51 | 2.14 | 1.44 | 1.25 | 0.62 | 0.09 | 1.24 | 6.89 | 0.32 | 1.68 | 2.84 | 13.5 | -0.05 |
| COC(=O)Nc1nc2cc(Oc3cccc(NC(=O)Nc4cc(C(F)(F)F)ccc4F)c3)ccc2[nH]1 | 1.08 | 2.29 | 4.75 | 0.42 | 0.96 | 0.04 | 2.71 | 0.61 | -1.2 | 1.08 | 2.09 | -0.71 | -0.55 | -0.27 | -0.91 | 3.01 | 1.79 | 0.22 | 1.03 | 0.66 |
| CCn1c(-c2nonc2N)nc2c(C#CC(C)(C)O)nc(OC[C@@H](N)c3ccccc3)cc21 | 0.47 | 77.5 | 79.3 | -2.77 | 8.94 | 6.21 | 36 | 81.4 | 96.8 | 8.95 | 45.3 | 1.26 | 0.8 | 11.9 | 52.5 | 3.74 | 23.1 | -0.47 | 9.57 | -0.26 |
| O=C1NC(=O)C(c2cccc(Cl)c2)=C1Nc1ccc(O)c(Cl)c1 | 0.43 | 1.25 | 1.73 | 3.2 | 6.33 | 0.44 | 4.94 | 1.88 | 2.97 | -4.59 | 0.01 | -1.41 | 0.5 | 0 | 4.79 | 0.56 | 8.45 | 0.15 | 1.38 | 0.62 |
| COc1cc2ncn(-c3cc(O[C@@H](C)c4ccccc4Cl)c(C(N)=O)s3)c2cc1OC | 0.82 | 4.37 | 4.38 | 1.75 | 3.87 | 3.42 | 4.55 | 5.28 | 3.1 | 3.01 | 1.93 | 3.86 | 4.88 | 2.16 | 3.24 | 1.99 | 5.36 | 5.25 | 6.69 | 4.18 |
